Inconclusive results are not listed. Active and inactive are the calls of the source. Unless noted, calls follow the shape of the full dose curve.

16 compounds from PubChem BioAssay (NCATS) can be followed below.

A short description of assay [1]: Validation screen for inhibitors of Lassa infection (AID 463096). Also: potency is read from the fitted curve at half-maximal effect.
A short description of assay [2]: Inducers of the Endoplasmic Reticulum Stress Response (ERSR) in human glioma: Validation (AID 504836; active = well fitted curve in the direction sought with a large enough effect). An outline of the steps: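 Stably transfected U87-MG human glioma cells carrying a GRP78-based luminescent sensor were seeded at 1000 cells/well, pin-dosed with compounds and incubated 16 h. Luciferase reagent was then added, and end-point luminescence was read after 10 min at room temperature.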

Assay [3] in a line: qHTS for Inhibitors of the Functional Ribonucleoprotein Complex (vRNP) of Lassa (LASV) Arenavirus: LASV Primary Screen - GLuc reporter signal (AID 1347082; calls by dose curve; tested in HEK293 reporter line; also: series mostly up to about 57 µM; nearly all actives have a fitted effect of over 60% in size).
Assay [4] is described as follows: qHTS for Inhibitors of the Functional Ribonucleoprotein Complex (vRNP) of Lassa (LASV) Arenavirus: Viability assay - alamar blue signal for LASV Primary Screen (AID 1347083; calls by dose curve; tested in HEK293 reporter line; also: series mostly up to about 57 µM; nearly all actives have a fitted effect of over 80% in size).
Assay [5] is described as follows: qHTS for Inhibitors of the Functional Ribonucleoprotein Complex (vRNP) of Lymphocytic Choriomeningitis Arenaviruses (LCMV): Viability assay - alamar blue signal for LCMV Primary Screen (AID 1347085; calls by dose curve; tested in HEK293 reporter line; also: series mostly up to about 57 µM; nearly all actives have a fitted effect of over 80% in size).
Assay [6] has as its target Nucleoprotein (Lymphocytic choriomeningitis virus (strain Armstrong)) (UniProt P09992). The assay is described as follows: qHTS for Inhibitors of the Functional Ribonucleoprotein Complex (vRNP) of Lymphocytic Choriomeningitis Arenaviruses (LCMV): LCMV Primary Screen - GLuc reporter signal (AID 1347086). Also: series mostly up to about 57 µM; nearly all actives have a fitted effect of over 70% in size.

Chain of Nucleoprotein (Lymphocytic choriomeningitis virus (strain Armstrong)) (P09992 whole entry, looked up): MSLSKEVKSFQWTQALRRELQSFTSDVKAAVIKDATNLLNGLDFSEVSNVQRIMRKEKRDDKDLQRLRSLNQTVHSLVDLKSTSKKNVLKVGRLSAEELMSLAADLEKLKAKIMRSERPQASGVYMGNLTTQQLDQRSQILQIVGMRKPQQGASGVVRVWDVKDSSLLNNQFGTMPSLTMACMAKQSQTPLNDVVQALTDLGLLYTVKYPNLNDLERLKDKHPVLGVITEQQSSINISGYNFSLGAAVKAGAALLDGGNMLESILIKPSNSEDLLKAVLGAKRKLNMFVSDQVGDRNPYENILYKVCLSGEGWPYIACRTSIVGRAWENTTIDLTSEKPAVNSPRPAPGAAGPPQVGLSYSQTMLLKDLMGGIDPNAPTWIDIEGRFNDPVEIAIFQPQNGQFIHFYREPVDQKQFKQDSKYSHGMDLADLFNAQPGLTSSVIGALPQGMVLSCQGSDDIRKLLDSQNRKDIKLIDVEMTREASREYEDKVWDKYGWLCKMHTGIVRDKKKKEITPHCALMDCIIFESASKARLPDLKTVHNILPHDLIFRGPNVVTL

Turning to `O=C(O)C1CN(CCCP(=O)(O)O)CCN1` (stereo unspecified), the Potency entry in assay [1], in assay [3], in assay [4], in assay [5] and in assay [6] was “inactive” in each case. Besides, the call in assay [2] was inactive.

Consider `CC(C)NCC(O)COc1ccc(CC(N)=O)cc1` (stereo unspecified), for which the Potency entry in assay [1], in assay [3], in assay [4], in assay [5] and in assay [6] was “inactive” in each case. Besides, the compound was called inactive in assay [2].

As to `CN1C2CCC1CC(OC(c1ccccc1)c1ccccc1)C2` (stereo unspecified), in assay [1], the Potency is 10 µM (active). Moreover, in assay [2], the compound was called inactive. The Potency entry in assay [3], in assay [4], in assay [5] and in assay [6] was “inactive” in each case.

With `O=C(O)C1CCCNC1` (stereo unspecified), the Potency entry in assay [1], in assay [3], in assay [4], in assay [5] and in assay [6] was “inactive” each time. The compound was classed as inactive in assay [2].

Take `OC(CN1CCN(c2cccc(Cl)c2)CC1)C(c1ccccc1)c1ccccc1` (stereo unspecified): the Potency entry in assay [1], in assay [3], in assay [4], in assay [5] and in assay [6] was “inactive” each time. Besides, the call in assay [2] was inactive.

As for `C[C@@H](CN1CCC(Cc2ccccc2)CC1)[C@@H](O)c1ccc(O)cc1`, the Potency entry in assay [1], in assay [3], in assay [4], in assay [5] and in assay [6] was “inactive” each time. In assay [2], the compound was called inactive.

As to `CC(C)(C)NCC(O)COc1cccc2[nH]c(=O)[nH]c12` (stereo unspecified), the Potency result in assay [1], in assay [3], in assay [4], in assay [5] and in assay [6] was “inactive” throughout. Moreover, the result in assay [2] was inactive.

Turning to `COc1cc(C(O)CO)ccc1OS(=O)(=O)O` (stereo unspecified), the Potency entry in assay [1], in assay [3], in assay [4], in assay [5] and in assay [6] was “inactive” in each case. Moreover, the compound was classed as inactive in assay [2].

As for `COC(=O)C(C)(N)Cc1ccc(O)cc1` (stereo unspecified), the Potency entry in assay [1], in assay [3], in assay [4], in assay [5] and in assay [6] was “inactive” throughout. In addition, the call in assay [2] was inactive.

In the case of `CSC(N)=NCCC[C@H](N)C(=O)O`, the Potency entry in assay [1], in assay [3], in assay [4], in assay [5] and in assay [6] was “inactive” throughout. Besides, in assay [2], the compound was classed as inactive.

With `CCCC[C@@]1(C2CCCC2)Cc2cc(OCC(=O)O)c(Cl)c(Cl)c2C1=O`, the Potency entry in assay [1], in assay [3], in assay [4], in assay [5] and in assay [6] was “inactive” throughout. For the same compound, in assay [2], the compound was called inactive.

Regarding `CO/N=C(\C(=O)N[C@@H]1C(=O)N2C(C(=O)O)=C(CSc3nc(=O)c(O)nn3C)CSC12)c1csc(N)n1` (stereo partly specified), the Potency entry in assay [1], in assay [3], in assay [4], in assay [5] and in assay [6] was “inactive” throughout. Also, the outcome in assay [2] was inactive.

As to `CC(C)C[C@H](NC(=O)C1OC1C(=O)O)C(=O)NCCCCN=C(N)N` (stereo partly specified), the Potency entry in assay [1], in assay [3], in assay [4], in assay [5] and in assay [6] was “inactive” throughout. Besides, the outcome in assay [2] was inactive.

As to `NCC(O)(CS(=O)(=O)O)c1ccc(Cl)cc1` (stereo unspecified), the Potency entry in assay [1], in assay [3], in assay [4], in assay [5] and in assay [6] was “inactive” in each case. Also, the call in assay [2] was inactive.

Turning to `CCCCC/C=C\CC(O)/C=C/c1cccc(CC(O)CCCCO)n1` (stereo unspecified), the Potency entry in assay [1], in assay [3], in assay [4], in assay [5] and in assay [6] was “inactive” each time. The compound was classed as inactive in assay [2].

For `NC(=O)CC[C@H](N)C(=O)O`, the Potency entry in assay [1], in assay [3], in assay [4], in assay [5] and in assay [6] was “inactive” throughout. In assay [2], the compound was classed as inactive.
